BLM inh: blocks DNA unwinding by human BLM helicase; P54132; recombinant BLM DNA unwinding, fluorescence dequenching; Potency, µM (titrated, usually from 56.1 µM), for the others: top-dose activity change, negative = inhibition, usual class: inhibitors; 350,000 tested, 0.2% active; AID 2528;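 further: plate controls were vehicle for no effect and no enzyme for full effect; nearly all actives have a fitted effect of over 35% in size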
APE1 inh: blocks human APE1 abasic DNA cleavage; recombinant APE1, TAMRA/BHQ-2 abasic DNA cleavage fluorescence; Potency, µM (doses to about 65.8 µM), without a hit: top-dose activity change, negative = inhibition, usual class: inhibitors; P27695; 350,000 tested, 0.35% active;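 further: plate controls were vehicle for no effect and reference inhibitor for full effect; nearly all actives have a fitted effect of over 55% in size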
Target sequence (P27695 whole entry, looked up): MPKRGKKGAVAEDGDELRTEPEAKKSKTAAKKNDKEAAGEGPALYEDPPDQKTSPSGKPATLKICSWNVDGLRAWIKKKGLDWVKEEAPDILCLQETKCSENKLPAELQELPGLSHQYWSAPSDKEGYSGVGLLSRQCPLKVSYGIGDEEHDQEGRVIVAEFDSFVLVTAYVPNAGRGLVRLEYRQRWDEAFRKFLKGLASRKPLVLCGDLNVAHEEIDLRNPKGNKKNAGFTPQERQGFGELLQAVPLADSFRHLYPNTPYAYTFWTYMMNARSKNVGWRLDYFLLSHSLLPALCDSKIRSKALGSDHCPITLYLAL
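Substrate: short duplex with […] THF abasic site, 5'-TAMRA and 3'-BHQ-2, 50 nM final. APE1 at 0.75 nM, preincubated 15 min RT with compound. Fluorescence increase from first to third read measured activity.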
TRb-SRC2 inh: inhibitors of human thyroid hormone receptor beta-SRC2 interaction. TRbeta-SRC2 peptide binding, fluorescence polarization; receptor liganded with 1 µM T3. AID 1469. Potency, µM (top dose mostly 106 µM), inactives show at the top dose activity change, negative = inhibition, most hits filed as inhibitors. 280,000 tested, 0.065% active;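 further: plate controls were bound peptide for no effect and peptide without receptor for full effect; nearly all actives have a fitted effect of over 50% in size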
Target sequence (P10828 whole entry, looked up): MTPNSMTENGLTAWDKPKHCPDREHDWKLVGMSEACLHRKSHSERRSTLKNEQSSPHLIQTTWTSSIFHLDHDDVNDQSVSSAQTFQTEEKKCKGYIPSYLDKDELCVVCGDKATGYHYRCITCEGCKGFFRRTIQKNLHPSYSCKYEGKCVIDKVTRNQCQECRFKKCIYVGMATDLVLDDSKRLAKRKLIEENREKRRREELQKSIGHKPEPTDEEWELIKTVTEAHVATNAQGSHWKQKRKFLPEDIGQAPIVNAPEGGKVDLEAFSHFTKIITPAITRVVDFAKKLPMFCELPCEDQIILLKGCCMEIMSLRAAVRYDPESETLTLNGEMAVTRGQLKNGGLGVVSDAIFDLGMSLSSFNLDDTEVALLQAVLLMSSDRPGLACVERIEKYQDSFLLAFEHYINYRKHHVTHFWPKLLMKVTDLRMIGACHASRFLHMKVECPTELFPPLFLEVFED
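TRb LBD 0.6 uM + Texas Red SRC2 peptide 20 nM, 1 uM T3, Tris buffer w/ 5% DMSO; compound pinned, 5 h RT; FP read ex 555/em 632; normalized to unbound and bound controls.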
TexasRed fluor: Texas Red fluorescence interference in TRb-SRC2 counter-screen. TRb/SRC2 Texas Red total fluorescence interference. Potency, µM (doses to about 106 µM), for inactives: at the highest dose fluorescence change, negative = quenching. 280,000 tested, 0.29% active. AID 1479; active means well fitted curve in either direction with a large enough effect; inconclusive means small, poorly fitted or top-dose-only effect
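Flags fluorescent or light-absorbing compounds by total fluorescence, S + 2P, at 555 nm excitation and 632 nm emission. Mixture: 20 nM Texas Red SRC2 peptide, 0.6 uM human TRb LBD, 1 uM T3, 5% DMSO; compound exposure 5 h at ambient temperature.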
GoLoco inh red: blocks human Gai1 binding to RGS12 GoLoco peptide, red readout | P63096 | 230,000 tested, 0.44% active | AID 880 | Gai1:RGS12 GoLoco peptide FP, rhodamine, 10 min | Potency, µM (series often up to 61.6 µM), for the others: at the top dose activity, negative = inhibition, actives largely listed as inhibitors; active means well fitted inhibition curve with a large enough effect, not every such curve was filed as active; inactive means no such curve, though single readings can be large or run the other way; further: nearly all actives have a fitted effect of over 30% in size
RECQ1 inh: inhibitors of human RECQ1 DNA helicase | P46063 | Potency, µM (series often up to 57.3 µM), without a hit: at the top dose activity, negative = inhibition, most hits filed as inhibitors | 240,000 tested, 0.54% active | RECQ1 DNA unwinding, red fluorescence kinetic read | AID 2549;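 further: plate controls were vehicle for no effect and no enzyme for full effect; nearly all actives have a fitted effect of over 30% in size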
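RECQ1T1 50 nM; forked duplex (20 bp + 30-nt ss tails) 200 nM, ATP 2 mM final; pH 8.0, 2 mM MgCl2, 2.5 ug/ml poly(dI-dC); 15 min compound preincubation; discontinuous kinetic read over 2 h at RT.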
* hit, by the source's call; i = inactive; ? = inconclusive; / = no result given; ! = not confirmed by another sample; [ ] = remark or other dose. Shown are actives, neighbours in structure and some others; about 0.9% of the full set was active somewhere. Unless noted, the call rests on the fitted dose curve; in most records, active means well fitted curve in the direction sought with a large enough effect; inconclusive means small, poorly fitted or top-dose-only effect, or another doubt; inactive means no such curve, though single readings can be large; an effect the other way counts as inactive or inconclusive. Unless noted, on the % scale 0 is the no-effect control and ±100 the full control effect; potency means the concentration at half of the fitted maximal effect.

SMILES	BLM inh	APE1 inh	TRb-SRC2 inh	TexasRed fluor	GoLoco inh red	RECQ1 inh
CCOc1cc2c(C#N)c(N3CCCCC3)nc(N)c2c(N)n1	28.2µM*	-5.6%	0.5%	-3.5%	38.6%	-0.5%
COCCn1c(=O)[nH]c2cc(C(=O)N3CCN(c4ccccc4F)CC3)ccc2c1=O	0.7%	13.4%	/	/	/	/
CCn1c(=O)c2sccc2n2c(CCCC(=O)N3CCN(c4ccccc4OC)CC3)nnc12	0.3%	/	-5.6%	0.0%	/	/
COCCOCCOCCOC	/	/	8.3%[201 µM]	-2.0%[201 µM]	/	/
O=C1N/C(=C\c2ccc(O)cc2)C(=O)c2ccccc21	31.6µM*	?	?	-2.7%	7.9%	i
CCc1ccc(S(=O)(=O)c2nnn3c2nc(N2CCCC2)c2sccc23)cc1	-1.8%	/	3.4%	1.8%	/	/
CCCCC(CC)C1OCC(C[N+]2(C)CCOCC2)O1 (stereo unspecified)	2.8%	13.3%	2.1%	?	10µM*	0.7%
Cc1cccc2cc(CN(C(=O)c3cccc(Cl)c3)c3ccccc3)c(=O)[nH]c12	-1.0%	/	2.5%	3.5%	/	/
O=C(Nc1ccccc1F)c1ccc(CSc2ncccn2)cc1	-5.6%	-8.0%	5.6%	-2.9%	4.9%	i
C(=C\c1ccco1)/C1=NN(c2ccccc2)C(c2ccco2)C1 (stereo unspecified)	-28.7%	-2.1%	3.8%	1.3%	45.8%	-16.5%
O=C(c1coc(=O)c(Br)c1)N1CCOCC1	1.3%	12.6µM*	-9.9%	-1.5%	19.4%	-9.4%
CCN(CC)c1ccc(/C=N/NC(=S)NCc2ccc(OC)cc2)cc1	-5.2%	-5.5%	6.2%	-9.8%	7.4%	-11.9%
Oc1cc2c(cc1O)C1c3ccc(O)c(O)c3OCC1(O)C2 (stereo unspecified)	-25.0%	14.1µM*!	0.9%	-4.4%	7.94µM*	?
C[C@H]1O[C@@H](O[C@H]2CC[C@@]3(C)[C@H](CC[C@@H]4[C@@H]3C[C@@H](O)[C@]3(C)[C@@H](C5=CC(=O)OC5)CC[C@]43O)C2)C[C@H](O)[C@@H]1O[C@H]1C[C@H](O)[C@H](O[C@H]2C[C@H](O)[C@H](O[C@@H]3O[C@H](CO)[C@@H](O)[C@H](O)[C@H]3O)[C@@H](C)O2)[C@@H](C)O1	/	-8.2%	/	/	/	/
Cc1ccc(NC(=O)C(c2ccccc2)N2CCN(CC(=O)N3CCOCC3)CC2)cc1Cl (stereo unspecified)	/	10.6µM*	/	/	/	/
CC(C)n1c(SCC(=O)Nc2nncs2)nnc1-c1ccco1	-20.5%	13.4µM*	/	/	/	/
CC(C)NCc1c(O)c(Br)cc2oc3c(c12)CCCC3	-1.0%	1.1%	1.1%	0.3%	5.62µM*	i
CC[C@@H](C)[C@H](N)C(=O)O	/	-4.9%	/	/	/	/
O=C1C=C(NCc2ccc(Cl)cc2)CC(c2ccco2)C1 (stereo unspecified)	-8.3%	-5.0%	-7.4%	1.1%	5.7%	-5.9%
O=C1C(Cl)=C(NCCCO)C(=O)c2ccccc21	-5.1%	-2.3%	-6.9%	-1.9%	21.4%	-1.5%
CCCCCSc1nc2sc3c(c2c(=O)n1-c1ccc(OC)cc1)CCN(C(C)=O)C3	-13.7%	/	?	22.4µM*[quencher]	/	/
N#Cc1cccc(-c2nc3cnc(N4CCOCC4)nc3n(C3CC3)c2=O)c1	-9.1%	-6.2%	/	/	3.16µM*	-5.6%
COc1cc(CN(C(=O)c2ccc(OC(C)C)cc2)C2CCS(=O)(=O)C2)cc(OC)c1OC (stereo unspecified)	-0.5%	/	-7.9%	1259µM*[quencher]	/	/
Cc1ccc(-n2c(C)cc(/C=N/Nc3ccc([N+](=O)[O-])cn3)c2C)cc1	-4.0%	-2.4%	-0.6%	0.7%	3.55µM*	-9.2%
CCOC(=O)C(C(=O)OCC)C(C(=O)OCC)N1CCOCC1 (stereo unspecified)	-2.5%	?	-21.2%	1.1%	14.1µM*	i
SMILES	BLM inh	APE1 inh	TRb-SRC2 inh	TexasRed fluor	GoLoco inh red	RECQ1 inh
COC(=O)[C@@H](NC(=O)O[C@@H]1C(=O)c2ccc(OC)cc2O[C@H]1c1ccc2c(c1)OCO2)C(C)C	4.1%	16.9%	2.3%	-1.8%	1.2%	-5.5%
O=C(O)CCCNc1cc(N2CCN(C3CCCCC3)CC2)c2noc3c2c1C(=O)c1ccccc1-3	-22.0%	/	-21.9%	39.8µM*[fluorescent]	/	/
O=C(c1ccc(F)cc1)N1CCOCC1	-1.3%	0.7%	-0.2%	1.0%	11.2%	-1.9%
CCCCCCCCCCCCCCOc1ccc(C(=O)O)o1	-24.4%	25.1µM*	-5.3%	2.5%	/	-5.1%
C=CC[N@@+]12CC[C@@]34c5ccccc5N5/C=C6/[C@H]7C[C@H]8[C@@]9(CC[N@@+]8(CC=C)C/C7=C/CO)c7ccccc7N(/C=C(/[C@@H](C[C@@H]31)/C(=C\CO)C2)[C@H]54)[C@@H]69	/	-0.6%[21 µM]	/	/	/	/
O=C(O)/C=C/C(=O)Nc1ccc(SC(F)(F)C(F)(F)C(F)(F)F)cc1	-4.4%	-1.3%	31.6µM*	0.1%	3.7%	-1.8%
O=C(O)c1ccc(Cl)c(S(=O)(=O)N2CCCC2)c1	3.4%	28.2µM*	0.3%	-0.5%	6.0%	-3.8%
N#C/C(=C\c1ccc(-c2cc(Cl)ccc2Cl)o1)C(=O)Nc1ccccc1C(=O)O	11.2µM*	/	2.1%	-10.4%	/	/
COC(=O)c1c(NC(=O)CN2CCC3(O)CCCCC3C2c2ccc(OC)cc2OC)sc(C)c1C (stereo unspecified)	-20.5%	5.5%	?	100µM*[quencher]	106.8%	-12.6%
CCOc1ccc(C2C(C#N)=C(N)SC(N)=C2C#N)c(OCC)c1	-0.2%	-0.2%	4.7%	-2.4%	20.4%	-5.5%
Cc1cccc(N2CC(C)Cn3c2nc2c3c(=O)n(CC(=O)O)c(=O)n2C)c1 (stereo unspecified)	0.9%	/	0.4%	10µM*[quencher]	/	/
COc1ccc(C(=O)c2ccc(O)cc2)c(O)c1O	-8.4%	?	-6.0%	-5.8%	-0.9%	14.1µM*
CCOc1ccc(S(=O)(=O)N2CCN(c3ccccc3)CC2)cc1C(N)=O	0.6%	/	-4.0%	5.3%	/	/
Cc1ccc(/C=C2\SC(=S)N(CC3CCCO3)C2=O)o1 (stereo unspecified)	-12.1%	-10.0%	4.5%	8.6%	91.7%	?
CNCc1ccccc1Sc1cc(O)ccc1O	-3.2%	-6.1%	-6.7%	-5.3%	4.47µM*	?
Cc1ccccc1OCc1ccc(-c2nc(C#N)c(N3CCN(c4ccccc4)CC3)o2)o1	-2.4%	/	-14.0%	3.98µM*[quencher]	/	/
Cc1nc2ccc(NC(=O)N3CCCCC3)cc2nc1C	4.1%	-6.0%	1.1%	-1.9%	5.5%	9.8%
Cn1c2cc(B(O)O)sc2c2cnn(Cc3c(F)cccc3F)c(=O)c21	/	21.2µM*	/	/	/	/
COC(=O)c1c(NC(=O)CN2C(=O)NC3(CCC(C)CC3)C2=O)sc2c1CCC2 (stereo unspecified)	/	-2.0%	/	/	/	/
CN(C)c1ncc2nc(-c3ccc(Cl)cc3)c(=O)n(Cc3ccc(F)cc3)c2n1	1.1%	31.6µM*	/	/	4.2%	-5.6%
